Results from PubChem BioAssay AID504840 (Johns Hopkins Ion Channel Center, 2011).
Out of some 1,500 compounds screened, about 890 (59%) were called active.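 Rule for the calls: active = inhibition of the choline-evoked signal at any tested dose together with a fitted dose-response curve; inactive = no inhibition at any dose or no curve.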 The set was probably picked from earlier hits. These entries were drawn from the full list. Measured potencies and affinities stand elsewhere.

The compounds below were run against High affinity choline transporter 1 (Homo sapiens) (UniProt Q9GZV3) (assay: human choline transporter blockers, potency – cell-based, 5-point CRC, membrane potential dye, dose response (AID 504840;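 note: 0% = buffer-only response and 100% = EC90 choline response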)). Conditions: HEK293-CHT, choline-induced depolarization, CHT with LV-to-AA double alanine mutation; series mostly up to 37 µM; inhibition: at the top concentration.
Sequence of High affinity choline transporter 1 (Homo sapiens) (Q9GZV3 whole entry, looked up): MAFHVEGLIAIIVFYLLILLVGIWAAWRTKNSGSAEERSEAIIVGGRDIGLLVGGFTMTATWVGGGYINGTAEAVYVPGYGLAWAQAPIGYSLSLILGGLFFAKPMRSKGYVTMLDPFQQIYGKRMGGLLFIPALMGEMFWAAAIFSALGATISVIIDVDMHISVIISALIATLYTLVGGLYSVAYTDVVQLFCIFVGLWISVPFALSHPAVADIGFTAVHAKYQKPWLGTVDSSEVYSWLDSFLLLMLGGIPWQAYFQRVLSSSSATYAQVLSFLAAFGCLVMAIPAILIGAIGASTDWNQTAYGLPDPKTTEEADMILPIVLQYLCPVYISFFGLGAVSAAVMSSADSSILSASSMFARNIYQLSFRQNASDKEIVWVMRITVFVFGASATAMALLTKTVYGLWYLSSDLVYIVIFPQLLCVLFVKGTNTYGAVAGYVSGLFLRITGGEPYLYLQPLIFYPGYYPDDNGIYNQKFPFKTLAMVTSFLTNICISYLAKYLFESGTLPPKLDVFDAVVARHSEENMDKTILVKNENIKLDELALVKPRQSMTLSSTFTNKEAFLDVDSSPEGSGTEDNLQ

inhibition, inactive:
OCC1OC(n2cnc3c(NC4CCCCC4)ncnc32)C(O)C1O (stereo not drawn) 46.6%
CC(=O)c1ccc(Nc2nc(NCCO)nc(OC(C(F)(F)F)C(F)(F)F)n2)cc1 23.8%
CC1CCN(CCCNC(=O)CN2C(=O)CSc3ccc(S(=O)(=O)N4CCCCC4)cc32)CC1 53.7%
CCCCN(C)CCNC(=O)CN1C(=O)CSc2ccc(S(=O)(=O)N3CCCC3)cc21 52.2%
Cc1ccc(-c2csc3ncnc(N4CCN(C)CC4)c23)cc1C 53.4%
Cc1ccc(-c2csc3ncnc(-n4cnc5ccccc54)c23)cc1 85%
Cc1ccc(-c2csc3ncnc(-n4nnc5ccccc54)c23)cc1 57.5%
O=C(O)CCN1C(=O)CC(N2C(=O)/C(=C/c3ccc(Cl)cc3)SC2=S)C1=O (stereo not drawn) 49.9%
COc1ccc(-c2csc3ncnc(NCCCO)c23)cc1 52.9%
CCCNC(=O)N1CCCC(C(=O)c2cccc(Cl)c2)C1 (stereo not drawn) 6.87%
CCOC(=O)Cc1csc(N/C(=N/S(=O)(=O)c2ccc(F)cc2F)c2ccccc2)n1 11%
Cc1cc(O)ccc1NS(=O)(=O)c1ccc2c3c(cccc13)C(=O)N2 38.9%
CC1Cc2ccccc2N1C(=O)COC(=O)c1ccc(O)cc1 (stereo not drawn) 24.7%
CC[C@H](CO)Nc1nc(Nc2cccc(Cl)c2)c2ncn(C(C)C)c2n1 33.4%
COc1cc2c(cc1OC)/C(=C/C(=O)c1ccccc1F)NCC2 49.9%
CCCCCn1c(=O)c(F)cn(Cc2ccc(OC)c([N+](=O)[O-])c2)c1=O 58.7%
Cn1c(-c2ccccc2)cnc1SCc1nc2ccccc2c(=O)[nH]1 30.3%
N#Cc1ccccc1COC(=O)c1cccnc1N 41.7%
CC1=C(C(=O)NC(C)C)C2(CCC(C)CC2)OC1=O (stereo not drawn) -0.294%
COc1ccc(/C=C2/SC(=S)N(NS(=O)(=O)c3ccccc3)C2=O)cc1 41.8%
O=C1/C(=C/c2ccc(F)cc2)SC(=S)N1NS(=O)(=O)c1ccccc1 40.3%
COc1cc(C=O)ccc1OCCOCCOc1ccccc1Cl 22.1%
CCOc1ccc(/C=C2\SC(=S)N(NS(=O)(=O)c3ccc(C)cc3)C2=O)cc1OC 72.1%
Cc1ccc(C(=O)Nc2cccc(C(F)(F)F)c2)cc1NC(=O)c1csc(-c2ccncc2)n1 21.5%
Cc1ccc(NC(=O)COC(=O)CN2C(=O)COc3ccccc32)cc1 56.4%
CCOc1ncccc1C(=O)NCC1COc2ccccc2O1 (stereo not drawn) 15.3%
CC1(C)CC2CC(C)(CN2C(=O)CCCN2C(=O)c3ccccc3C2=O)C1 (stereo not drawn) 53.6%
CCOc1cccc(-c2nn(-c3ccccc3)cc2/C=C(/C#N)C(=O)NCCCn2ccnc2)c1 28.6%
Cc1ccc2nc(-c3ccccc3)cc(C(=O)NCCCn3ccnc3)c2c1 63%
O=C(O)c1ccc(N/N=C/c2cn(-c3ccccc3)nc2-c2cccs2)cc1 55.5%
Cc1c(CCC(=O)NCCCn2ccnc2)c(=O)oc2c(C)c3occ(C(C)(C)C)c3cc12 76.5%
COc1ccc(/C(O)=C2/C(=O)C(=O)N(c3ccccn3)C2c2cccc(Cl)c2)cc1 (stereo not drawn) 37.6%
O=C(NC1CC1)C1=C[C@H](c2csc3ccccc23)C[C@H](OCc2ccc(CO)cc2)O1 -0.201%
O=C(Nc1ccc(OCc2ccccc2)cc1)Nc1ccccc1C(=O)NCCCN1CCOCC1 37.1%
CSc1ccccc1C(=O)NCCS(=O)(=O)N1CCN(c2ccc(F)cc2)CC1 53.1%
O=C(Nc1ccccc1C(=O)NCCCn1ccnc1)c1ccc(Cl)cc1Cl 53.8%
C=CCn1c(SC2CCOC2=O)nc2scc(C3CC3)c2c1=O (stereo not drawn) 51%
CN(C)CCOC(=O)Cc1ccc(Cl)cc1 22.7%
COc1ccc(OCC(=O)NC(=S)Nc2ccccc2F)cc1 12.5%
CN(Cc1ccccc1)C(=O)COC(=O)COc1ccc(C#N)cc1 44.2%
Cc1sc2nc(SCCN(C)C)n(-c3ccccc3)c(=O)c2c1-c1ccc(F)cc1 57.2%
CCCCOc1cccc(C(=O)NNC(=S)NC2CCCCC2)c1 49%
Oc1ccc(Oc2ncc(Cl)cc2Cl)cc1 41.6%
CSCCC(NC(=O)c1ccccc1)C(=O)Nc1ccc(C)cc1 (stereo not drawn) -7.83%
O=C(C[n+]1cccc2ccccc21)c1ccc(Cl)cc1 31.1%
CC(C)Cc1csc(NC(=O)c2ccc(Br)cc2)c1C(=O)O 35.9%
CC(C)c1c(C(=O)N/N=C/c2cccc(OCc3ccc(F)cc3)c2)nnn1-c1nonc1N 4.16%
CCCOP(=O)(c1ccc(N(C)C)cc1)C(O)c1ccc(Br)cc1 (stereo not drawn) -9.68%
O=C(NNS(=O)(=O)c1ccc([N+](=O)[O-])cc1)c1ccc2ccccc2c1O 36.4%
CCN1CCN(CC(=O)Nc2ccc(S(=O)(=O)N3C(C)CCCC3C)cc2)CC1 (stereo not drawn) 76.4%
O=C(CCN1C(=O)/C(=C\c2cccc(Br)c2)SC1=S)NCCCN1CCOCC1 41.5%
S=c1nc(-c2ccco2)[nH][nH]1 44.5%
O=C(NC(=S)NNC(=O)[C@H]1C[C@@H]1c1ccccc1)c1cccc(F)c1 57.1%
CCCN1CCN(C(=S)Nc2ccc3nc(N4CCN(CC)CC4)cc(C)c3c2)CC1 71.7%
Cc1csc2c(N3CCN(C(=S)Nc4ccc(C(F)(F)F)cc4)CC3)ncnc12 36.7%
CCN1CCN(c2cc(C)c3cc(NC(=S)N4CCC5(CC4)OCCO5)ccc3n2)CC1 61%
O=c1c2c(C(F)(F)F)cc(C(F)(F)F)nc2[nH]n1-c1ccccc1 54.5%
CCN(CC)CCCN(C(=O)c1ccc(OC)cc1)c1nc(-c2ccc(OC)cc2)cs1 41.3%
CCCCCc1cc(=O)oc2c(C(CCN(CC)CC)c3cc(OC)c(OC)c(OC)c3)c(OC)cc(OC)c12 (stereo not drawn) 36.1%
COc1cccc(C(=O)NN/C(C)=C/C(=O)C(F)(F)C(F)(F)C(F)(F)F)c1 43.2%
CSC(SC)=C(C#N)C(=O)c1ccccc1 94.9%
O=C1ON=C(c2ccccc2)/C1=C/c1ccco1 58.5%
C/C(Cl)=C\Cn1c(O)c(N=O)c2ccccc21 51.9%
CCc1ccc(S(=O)(=O)c2n[nH]n3c2nc(=O)c2ccccc23)cc1 40%
CC(NS(=O)(=O)OCC(Cl)(Cl)Cl)c1ccc(Br)cc1 (stereo not drawn) 41.1%
O=C1CCN(CCc2ccccc2)CCN1CCSc1ccccc1 41.9%
O=S(=O)(c1ccc(F)c(F)c1)N1CCN(CCc2ccccc2)CC1 48.3%
COc1ccc(S(=O)(=O)N2CCN(CCc3ccccc3)CC2)c(OC)c1 50.7%
